High-throughput results from PubChem BioAssay.
Shown are actives, neighbours in structure and some others; about 17% of the full set was active somewhere.
TDP1 cell CPT = qHTS for Inhibitors of human tyrosyl-DNA phosphodiesterase 1 (TDP1): qHTS in cells in presence of CPT | Potency, µM (doses to about 46.2 µM), without a hit: top-dose activity change, negative = growth inhibition, actives largely listed as inhibitors | AID 686979, 2013 | hit rate 12% among 420,000 | chicken DT40 Tdp1-/-;hTDP1 cells + 20 nM CPT, ATP luminescence, 48 h; note: % is set by controls: 0 for no effect and ±100 for the full control effect; nearly all actives have a fitted effect of over 55% in size
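Chicken DT40 Tdp1-/- cells stably complemented with human TDP1 were seeded at 400 cells/well in medium containing 20 nM camptothecin, exposed to pin-transferred compounds, and grown at 37 °C for at least 48 hr. Viability was read as ATP luminescence.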
ClpP mod = qHTS Assay for Activators of ClpP | purified B. subtilis ClpP, FRET peptide cleavage, 20 min | ATP-dependent Clp protease proteolytic subunit (Bacillus subtilis (strain 168)), P80244 | hit rate 1.9% among 340,000 | AID 651965, 2013 | Potency, µM (top dose mostly 57.5 µM), for the others: at the highest dose activity change, negative = active; active = well fitted falling curve with a large enough effect; inconclusive = small, poorly fitted or top-dose-only effect; inactive = no such curve, though single readings can be large or run the other way; note: the source files actives as falling curves though it sought activators and does not explain the sign; nearly all actives have a fitted effect of over 65% in size
Target sequence (P80244 whole entry, looked up): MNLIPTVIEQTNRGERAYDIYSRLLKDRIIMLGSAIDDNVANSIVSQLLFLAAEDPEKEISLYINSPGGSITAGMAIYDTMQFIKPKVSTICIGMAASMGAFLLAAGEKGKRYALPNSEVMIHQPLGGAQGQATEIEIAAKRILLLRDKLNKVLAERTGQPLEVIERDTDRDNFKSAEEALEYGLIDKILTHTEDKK
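ClpP 10 microg/mL final, pH 8 Tris/KCl buffer with BSA, glycerol, Tween-20; compound pinned in; FRET-FV substrate; RT 20 min; Ex320/Em430; ΔFRET vs ADEP 5.8 microM, DMSO, no enzyme.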
DT40 TDP1 no CPT = qHTS for Inhibitors of human tyrosyl-DNA phosphodiesterase 1 (TDP1): qHTS in cells in absence of CPT; DT40 Tdp1-/- hTDP1 cells, no CPT, ATP luminescence, 48 h; Potency, µM (series often up to 46.2 µM), without a hit: at the top dose activity change, negative = growth inhibition, most hits filed as inhibitors; hit rate 15% among 420,000; note: % is set by controls: 0 for no effect and ±100 for the full control effect; nearly all actives have a fitted effect of over 55% in size
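Growth kinetics read by CellTiter-Glo luminescence after ≥48 hr at 37 °C. Cells: DT40 Tdp1-/- stably carrying human TDP1, 400 per well, compound exposure in the absence of CPT (DMSO vehicle).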
TDP1 inh = qHTS Assay for Inhibitors of Tyrosyl-DNA Phosphodiesterase (TDP1); Tyrosyl-DNA phosphodiesterase 1 (Homo sapiens), Q9NUW8; Potency, µM (highest dose often 130 µM), for inactives: at the highest dose activity change, negative = inhibition, usual class: inhibitors; hit rate 0.28% among 350,000; recombinant TDP1, AlphaScreen DNA substrate cleavage; note: % is set by controls: 0 for no effect and ±100 for the full control effect; nearly all actives have a fitted effect of over 40% in size
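Tdp1 1 nM final; 15 min RT w/ cpd; substrate 15 nM, 5 min; beads 10 ug/ml, 10 min; AlphaScreen read. Neg ctrl: no enzyme.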
* hit, by the source's call; ? = inconclusive; nt = no result shown; [ ] = another dose, or the depositor's remark. Unless noted, calls come from the whole dose curve; as a rule, active = well fitted curve in the direction sought with a large enough effect; inconclusive = small, poorly fitted or top-dose-only effect, or another doubt; inactive = no such curve, though single readings can be large; an effect the other way counts as inactive or inconclusive. Potency is the fitted concentration of half-maximal effect.

SMILES | TDP1 cell CPT | ClpP mod | DT40 TDP1 no CPT | TDP1 inh
Cc1nn(C)cc1S(=O)(=O)N1CCCCC1C (configuration not stated) | -15% | 0% | 7% | 1%
CN(C)c1cc[n+](CC(=O)Nc2ccc(Cl)cc2)cc1 | 6.5µM* | -3% | 3.3µM* | nt
CCn1c(=O)cc(SCC(=O)NCCc2ccc(OC)cc2OC)c2ccccc21 | ? | -6% | 23µM* | 9%
COc1ccc(Cl)cc1S(=O)(=O)Nc1ccc2[nH]c(=O)[nH]c2c1 | 21µM* | -2% | 16µM* | 0%
O=C(Nc1ccc(S(=O)(=O)Nc2nccs2)cc1)c1cccc(N2C(=O)c3ccccc3C2=O)c1 | 3% | 1% | -9% | 5%
CC(C)(C)c1nn(-c2ccccc2)c2[nH]c(=O)c(CNCc3ccco3)cc12 | 21µM* | ? | 23µM* | 5%
Nc1cc(OC(=O)c2ccc(F)cc2)nn1S(=O)(=O)c1ccccc1 | 4% | 1% | -22% | -9%
CCOC(=O)[C@H]1[C@H]2COc3ccc(C)cc3[C@@H]2N2C(=O)CN(Cc3ccc(Cl)cc3)C(=O)[C@@]12C | -26% | -1% | 2% | 1%
COc1ccc(-c2ccc(C(=O)NCc3ccc(N(C)C)cc3)c3occc23)c(C)c1 | ? | ? | 16µM* | nt
C#C[C@@]1(O)CCC2C3CCc4cc(O)ccc4C3CC[C@@]21C (some centres not stated) | ? | nt | ? | 12%[56.1 µM]
CCCn1c(-c2ccc(S(=O)(=O)N3CCOCC3)cc2)csc1=Nc1ccc(OCC)cc1 | 4.1µM* | -3% | 2.9µM* | 11%
O=C(C[C@H]1C(=O)N(c2ccc(Br)cc2)C[C@@H]1Cc1ccccc1)Nc1ccccc1 | ? | 1% | ? | nt
CCOc1ccc(S(=O)(=O)Nc2ccc(-c3ccc(OC)nn3)cc2)cc1 | ? | 0% | ? | 8%
Cc1cc(C(=O)CSc2nc(N)cc(=O)[nH]2)c(C)n1CCc1ccc(F)cc1 | 18µM* | -1% | 12µM* | 10%
Cc1cccc(N2C(=O)CC(Sc3nc(C)c4c(n3)CCCC4)C2=O)c1 (configuration not stated) | ? | -2% | -14% | 2%
O=C(Cc1n[nH]c(=O)c2ccccc12)OCC(=O)c1ccc(OC(F)F)cc1OC(F)F | -8% | -2% | -16% | 1%
Oc1ccc(N=Nc2ccc3c(c2)OCO3)c2ccccc12 | nt | nt | nt | 6%
CCOC(=O)c1ccccc1NC(=O)c1nn(C)c2c1COc1ccccc1-2 | -3% | -10% | -27% | 3%
CCCC(=O)N=c1sc2c(OC)ccc(OC)c2n1C | -25% | -2% | -11% | 2%
O=C(CSc1nc2ccccc2o1)N1c2ccccc2Sc2ccc(C(F)(F)F)cc21 | ? | -3% | 21µM* | 4%
CCN(CC)c1nn2c(=O)c(C(=O)NCCc3ccc(C)cc3)cnc2s1 | ? | 16µM* | ? | 2%
Cc1cc(C)n(Cc2ccc(NC(=O)c3c([N+](=O)[O-])c(C)nn3C)cc2)n1 | -15% | 0% | -16% | 5%
O=C(Nc1ccc2ccccc2c1)N1CCCN(CCOc2ccccc2)CC1 | 4.6µM* | -20% | 4.1µM* | 1%
COc1ccc(-c2nc3c(c(SCC(=O)N4CCCCC4)n2)Cc2cc(C)ccc2O3)cc1 | ? | -1% | ? | 6%
COC1=Nc2ccccc2/C=C\c2ccccc21 | -11% | 1% | -15% | nt
Cc1c(N)nc([C@H](CC(N)=O)NC[C@H](N)C(N)=O)nc1C(=O)N[C@H](C(=O)N[C@H](C)[C@@H](O)[C@H](C)C(=O)N[C@H](C(=O)NCCc1nc(-c2nc(C(=O)NCCCCN=C(N)N)cs2)cs1)[C@@H](C)O)[C@@H](O[C@@H]1O[C@@H](CO)[C@@H](O)[C@H](O)[C@@H]1O[C@H]1O[C@H](CO)[C@@H](O)[C@H](OC(N)=O)[C@@H]1O)c1cnc[nH]1 | 1.2µM* | nt | 0.94µM* | nt
COc1ccc(NC(=O)CN(C)C(=O)c2cccc(S(=O)(=O)N3CCN(c4ccc(F)cc4)CC3)c2)cc1 | 13µM* | 0% | ? | nt
